Several values for one entry are separate records, joined by “and”; a condition that tells them apart may be missing. Identical values can stand only once. Results filed as inconclusive are left out. Some compounds were tested as several samples or in several runs, with calls that do not always agree. Activity calls are given as the source filed them. Rule for the calls, unless noted: active = hit-call score of the fitted dose curve at least 0.9, where 1 is the maximum; inactive = score below 0.9.
Legend:
[1] = CCTE_Shafer_MEA_acute_LDH: CCTE's Lactate Dehydrogenase Assay for Cytotoxicity in the Neural Acute Assay, Shafer Lab (AID 2284086; active = hit-call score of the fitted dose curve at least 0.9, where 1 is the maximum;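 note: active means LDH release rises above DMSO vehicle level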)
In short: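 Released lactate dehydrogenase, read at 490 nm, indicated cytotoxicity after acute 40-min compound treatment of rat cortical neuron networks grown on 48-well MEA plates.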

[2] = CCTE_Shafer_MEA_dev_mutual_information_norm: CCTE's Neural Network Formation Assay for Mutual Information Normalization, Shafer Lab (AID 2284091);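 for AC50: mutual information between electrodes summarised as area under curve across four recording days; potency is for a decrease in mutual information relative to DMSO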
In short: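 Developing rat cortical networks on 16-electrode MEA wells are treated throughout formation (DIV 0–12). Shared electrode information is recorded four times, converted to area-under-curve, and fitted for decreases against DMSO vehicle.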

[3] = CCTE_Shafer_MEA_dev_correlation_coefficient_mean: CCTE's Neural Network Formation Assay for Mean Correlation Coefficient, Shafer Lab (AID 2284093);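 for AC50: well mean pairwise spike train correlation integrated as AUC over recording days 5 to 12; potency fitted for loss of correlation relative to DMSO vehicle wells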
In short: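 Read-out: well-mean correlation coefficient of spike trains between electrode pairs, collapsed over four recording days as trapezoidal area-under-the-curve. Developing rat cortical neuron networks grown on MEAs received test chemical continuously from plating.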

[4] = IUF_NPC1b_proliferation_BrdU_72hr: Leibniz Research Institute for Environmental Medicine (IUF) 72-hour Neural Progenitor Cell Bromodeoxyuridine (BrdU) Proliferation Assay (NPC1b) (AID 2284207)
In short: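 Proliferation of primary human neural progenitor cells: 72 h compound treatment at 37C, 5% CO2, pH 7.2-7.6, in EGF/FGF-containing medium. Readout is BrdU uptake (last 16 h) by chemiluminescent ELISA, normalised to DMSO.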

[5] = IUF_NPC1a_proliferation_area_72hr: Leibniz Research Institute for Environmental Medicine (IUF) 72-hour Neural Progenitor Cell Proliferation Area Assay (NPC1a) (AID 2284208)
In short: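 Measured in 3D suspension: each well held one primary hNPC sphere grown with EGF and FGF at pH 7.2-7.6. Compound stayed on for 72 h, then area was imaged; spheres lacking growth factors defined reduced proliferation.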

[6] = CCTE_Shafer_MEA_dev_AB: CCTE's Alamar Blue Assay for Cytotoxicity in the Neural Network Formation Assay, Shafer Lab (AID 2284083; active = hit-call score of the fitted dose curve at least 0.9, where 1 is the maximum;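 note: twelve days of exposure from plating with re-dosing on DIV 5 and 9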)
In short: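 Fluorescent resazurin reduction serves as the viability read-out, with DMSO as negative control and baseline. Cells were primary rat cortical neurons grown on MEA plates and dosed from day 0 to day 12, treatment renewed on DIV 5 and 9.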

[7] = CCTE_Shafer_MEA_acute_AB: CCTE's Alamar Blue Assay for Cytotoxicity in the Neural Acute Assay, Shafer Lab (AID 2284069; active = hit-call score of the fitted dose curve at least 0.9, where 1 is the maximum;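 note: active compounds lower the viability signal compared with DMSO wells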)
In short: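 Metabolic activity in chemically exposed rat cortical neurons (MEA cultures, day 13/15 post-plating) measured via CellTiter Blue resazurin reduction, 544/590 nm fluorescence; fitted relative to DMSO, with signal loss indicating reduced viability.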

[8] = UKN5_HCS_SBAD2_neurite_outgrowth: University of Konstanz (UKN) Leist Lab Neurite Outgrowth Assay in human iPSC-derived immature Dorsal Root Ganglia Neurons (UKN5) (AID 2284070); settings: actives raise or lower the signal
In short: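 SBAD2 neurons, 24 h compound treatment, calcein-AM neurite area via HCS imaging; DMSO baseline, gain or loss of signal.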

[9] = UKN2_HCS_IMR90_neural_migration: University of Konstanz (UKN) Leist Lab Neural Crest Cell Migration Assay in human induced IMR90 Pluripotent Stem Cells (UKN2) (AID 2284204); settings: actives raise or lower the signal
In short: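 Migration of human IMR90-derived neural crest cells into a stopper-defined gap is imaged after 24 h chemical treatment. Activity is fitted bidirectionally relative to DMSO.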

[10] = UKN4_HCS_LUHMES_neurite_outgrowth: University of Konstanz (UKN) Leist Lab Neurite Outgrowth Assay in human LUHMES cells (UKN4) (AID 2284206); settings: actives raise or lower the signal
In short: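 2-day-differentiated LUHMES, 24 h cpd exposure, live calcein-AM + H-33342 stain, HCS fluorescence imaging of neurite area; DMSO = baseline, bidirectional fit.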

SMILES: CCO[Si](C)(OCC)OCC
- outcome [1]: inactive

SMILES: O=C1CCCN1CCO
- outcome [1]: inactive

SMILES: CC1(C)S[C@@H]2[C@H](NC(=O)COc3ccccc3)C(=O)N2[C@H]1C(=O)O
- outcome [2]: inactive
- outcome [3]: inactive
- outcome [4]: inactive
- outcome [5]: inactive

SMILES: CCOC(F)(F)C(F)(F)C(F)(F)C(F)(F)F
- outcome [6]: inactive
- outcome [2]: inactive
- outcome [3]: inactive

SMILES: FC(F)=C(F)OC(F)(F)C(F)(F)C(F)(F)F
- outcome [2]: inactive
- outcome [3]: inactive

SMILES: CC=CC(F)(F)C(F)(F)C(F)(F)F
- outcome [2]: inactive
- AC50 [3]: 3710 nM (active)

SMILES: Nc1ccc(N)c(Cl)c1
- outcome [7]: inactive
- outcome [1]: inactive

SMILES: CN(C)c1ccc(C(=N)c2ccc(N(C)C)cc2)cc1
- AC50 [6]: 4.33 µM (active)
- AC50 [2]: 975 nM (active)
- AC50 [3]: 1710 nM (active)

SMILES: CCCCC(CC)COCC1CO1 (stereo not given)
- outcome [1]: inactive

SMILES: CN1C(=O)N(C)C(O)C1O (stereo not given)
- outcome [1]: inactive

SMILES: O=C(c1ccc(O)cc1)c1ccc(O)cc1O
- outcome [7]: inactive
- outcome [1]: inactive

SMILES: CCCCC(CC)COC(=O)c1ccccc1O (stereo not given)
- outcome [1]: inactive

SMILES: N[C@H]1C(O)O[C@H](CO)[C@H](O)[C@@H]1O (stereo not given in full)
- AC50 [6]: 2.98 µM (active)
- outcome [2]: inactive
- AC50 [3]: 25400 nM (active)

SMILES: CO[Si](OC)(OC)c1ccccc1
- outcome [7]: inactive
- outcome [1]: inactive

SMILES: C=C[Si](OC(C)=O)(OC(C)=O)OC(C)=O
- outcome [1]: inactive

SMILES: CCOC(=O)c1ccccc1C(=C1C=C(Br)C(=O)C(Br)=C1)c1cc(Br)c(O)c(Br)c1
- outcome [1]: inactive

SMILES: c1ccc2c(c1)ccc1cc3c(ccc4ccccc43)cc12
- outcome [2]: inactive
- outcome [3]: inactive

SMILES: COC(F)(F)C(F)(C(F)(F)F)C(F)(F)F
- outcome [2]: inactive
- outcome [3]: inactive

SMILES: Nc1ncn([C@@H]2O[C@H](CO)[C@@H](O)[C@H]2O)c(=O)n1
- AC50 [8]: 10000 nM (active)
- AC50 [6]: 5 nM (active) and 15 µM (active)
- outcome [1]: inactive
- AC50 [2]: 1390 nM (active)
- outcome [2]: inactive
- AC50 [3]: 2910 nM (active)
- outcome [3]: inactive
- outcome [9]: inactive
- AC50 [10]: 13000 nM (active)
- AC50 [4]: 253 nM (active)
- outcome [5]: inactive
